HIF-2a block: inhibitors of HIF-2a | inhibition, % at 18.8 µM | 360,000 tested, 0.72% active | 786-0 RCC cells HIF-2a reporter, luciferase luminescence, overnight;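 active means inhibition of the luminescence signal of 40% or more relative to plate controls, in a single-dose primary screen at 18.75 µM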
TROY signal inh: inhibitors of TROY-dependent NF-kB signaling. inhibition, % at 10 µM. 360,000 tested, 0.98% active. Q293 LMP1-TROYcd NF-kB luciferase reporter, 4 h;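 active means compounds whose plate-normalised and pattern-corrected inhibition of the luciferase reporter signal at the single screening dose is 50% or more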
CF NFkB inh: blocks PAF-induced NF-kB reporter in cystic fibrosis cells; KKLEB NF-kB-GFP reporter, GFP fluorescence overnight; inhibition, % at 5 µM; 360,000 tested, 0.86% active; AID 588850;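 active means at least 50% inhibition at 5 µM, scaled per plate between neutral and stimulator controls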;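 further: PAF is a Pseudomonas aeruginosa culture filtrate used as stimulus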
TWEAK Fn14 block: TWEAK-Fn14 signaling inhibition | TWEAK-stimulated Fn14 reporter cells, luciferase luminescence, 8 h | AID 1159606 | 360,000 tested, 2% active | inhibition, % at 10 µM; in the data active means inhibition above about 50%
Peg3 prom inh: inhibitors of Peg3 promoter; HeLa PEG-Prom luciferase reporter, luminescence, overnight; inhibition, % at 20 µM; 360,000 tested, 1.7% active;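 active means inhibition of at least 50% at 20 µM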
KKLEB tox: CF airway cell cytotoxicity counter-screen | KKLEB CF airway cells viability, ATPlite luminescence, overnight; hits give low values; cells stimulated with P. aeruginosa culture filtrate | activity change (cytotoxicity), % at 5 µM | 360,000 tested, 0.36% active | AID 602141;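 active means corrected activity change at or below -50% at 5 µM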
Mdm2 MdmX conf: confirmation of inhibitors of human Mdm2/MdmX interaction, set 2. 740 tested, 99% active. SaOS-2 split-luciferase Mdm2/MdmX complementation, luminescence. inhibition, % at 8 µM. shares compounds with HIF-2a block;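 active means mean inhibition of the luminescence signal across two replicates at or above 26 percent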
Target sequence (O15151 whole entry, looked up): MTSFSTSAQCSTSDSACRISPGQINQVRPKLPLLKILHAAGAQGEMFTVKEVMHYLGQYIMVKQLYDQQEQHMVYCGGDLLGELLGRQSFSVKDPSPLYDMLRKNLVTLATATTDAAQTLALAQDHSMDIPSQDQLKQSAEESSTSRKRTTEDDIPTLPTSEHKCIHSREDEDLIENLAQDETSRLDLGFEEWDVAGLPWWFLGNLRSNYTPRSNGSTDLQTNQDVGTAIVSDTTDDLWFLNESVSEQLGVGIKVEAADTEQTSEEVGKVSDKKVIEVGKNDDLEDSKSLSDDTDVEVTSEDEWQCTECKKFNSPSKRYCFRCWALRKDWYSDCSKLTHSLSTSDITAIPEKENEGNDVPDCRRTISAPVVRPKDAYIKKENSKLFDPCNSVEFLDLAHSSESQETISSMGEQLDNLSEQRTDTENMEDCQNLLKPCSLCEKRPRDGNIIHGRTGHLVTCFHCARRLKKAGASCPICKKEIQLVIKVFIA
Target sequence (Q00987 whole entry, looked up): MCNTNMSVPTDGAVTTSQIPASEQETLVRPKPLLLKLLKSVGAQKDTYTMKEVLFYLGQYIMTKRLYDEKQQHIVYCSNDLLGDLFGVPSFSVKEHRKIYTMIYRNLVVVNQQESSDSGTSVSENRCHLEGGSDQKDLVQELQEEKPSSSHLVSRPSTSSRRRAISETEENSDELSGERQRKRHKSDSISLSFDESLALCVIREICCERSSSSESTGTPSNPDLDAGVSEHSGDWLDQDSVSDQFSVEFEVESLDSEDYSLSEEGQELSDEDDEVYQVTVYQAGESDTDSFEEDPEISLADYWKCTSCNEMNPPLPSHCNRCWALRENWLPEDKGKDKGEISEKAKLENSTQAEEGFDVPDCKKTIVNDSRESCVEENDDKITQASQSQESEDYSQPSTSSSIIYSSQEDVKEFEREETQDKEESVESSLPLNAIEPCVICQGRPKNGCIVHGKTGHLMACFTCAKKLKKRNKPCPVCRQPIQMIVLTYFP
HIF-2a inh conf: confirmation of HIF-2a inhibitors; inhibition, % at 18.8 µM; shares compounds with HIF-2a block; 1,800 tested, 56% active; 786-0 RCC cells, HIF-2a luciferase reporter luminescence, overnight;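 active means mean inhibition across four replicates of at least 40 percent at the single tested concentration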
HIF-1a cs: HIF-1a inhibition counter-screen for HIF-2a hits. inhibition, % at 18.8 µM. shares compounds with HIF-2a block. 1,800 tested, 72% active. MiaPaCa-2 HIF-1a luciferase reporter, desferoxamine, overnight. AID 651589;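 active means mean inhibition of the reporter signal across four replicates at the single tested dose of 50% or more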
A number is an active result; – = inactive; · = no result given. Sampled rows, rich in hits. Any-hit rate of the full collection: about 4%.

SMILES	HIF-2a block	TROY signal inh	CF NFkB inh	TWEAK Fn14 block	Peg3 prom inh	KKLEB tox	HIF-2a inh conf	HIF-1a cs	others
CC(C)OCCCNC(=O)C1CC(=O)N(CCc2ccccc2)C1 (configuration not stated)	–	–	–	–	–	–	·	·
CCn1c(C)cc(C(=O)COC(=O)CNC(=O)c2ccco2)c1C	–	–	–	–	–	–	·	·
Cn1c(=O)[nH]c(=O)c2c1nc(N1CCCCC1)n2CCSc1nc2ccccc2o1	–	–	–	–	–	–	·	·
CC1Cc2ccccc2N1S(=O)(=O)c1cccc(C(=O)N2CCN(c3ncccn3)CC2)c1 (configuration not stated)	–	–	–	–	–	–	·	·	Mdm2 MdmX conf=100
CC(=O)c1ccc(Nc2cc(C)nc3c(C)cc(C)cc23)cc1	59	–	–	–	103	–	–	85
CCCn1ncc(CN2CCC(CO)(CC3CCCCO3)CC2)c1C (configuration not stated)	40.0	–	–	–	–	–	–	–
Nc1[nH]c(C(=O)c2ccccc2)c(-c2cccnc2)c1C(=O)NC1CCCCC1	–	–	·	–	·	·	·	·
O=C(Nc1ccc2nc3n(c(=O)c2c1)CCCC3)c1cc([N+](=O)[O-])ccc1F	47.8	80.5	–	89.5	111.0	–	–	105.0	Mdm2 MdmX conf=103.0
Cc1ccc(CNC(=O)CN(CCc2ccccc2)S(C)(=O)=O)cc1	–	–	–	–	–	–	·	·
Cc1sc2ncnc(Sc3nnnn3-c3ccc(Cl)cc3)c2c1C	41	65	84	102	88	-57	–	102	Mdm2 MdmX conf=103
COc1ccc2c(n1)Sc1nc3ccccc3nc1N2	92	–	–	–	–	–	–	–
COc1ccc(Nc2oc(COc3ccc(Cl)cc3)nc2C#N)cc1	49.5	–	–	88.1	–	–	–	51.3
Nc1ccccc1SC(CC(=O)c1ccccc1)c1ccccc1 (configuration not stated)	–	–	–	–	–	–	·	·
CC(C)(Oc1ccc(Cl)cc1)C(=O)NCC1CCCO1 (configuration not stated)	–	–	–	–	–	–	·	·
Cc1ccccc1/C=C/C(=O)c1ccc([N+](=O)[O-])o1	·	·	·	·	·	·	·	·	Mdm2 MdmX conf=100
Cc1ccc2[nH]c(=O)c(CN(Cc3ccco3)S(=O)(=O)c3c(C)ccc4nsnc34)cc2c1	–	–	–	–	–	–	·	·
COc1ccc(-n2c(C)c([N+](=O)[O-])c3ccc(O)c(CN(C)C)c32)cc1	–	·	79.2	79.6	–	–	·	·	Mdm2 MdmX conf=94.2
CN(C)Cc1c(C(=O)N/N=C/c2ccc(OCc3ccc(F)cc3)cc2)nnn1-c1nonc1N	–	–	–	–	–	–	·	·
CCOC(=O)c1sc(NC(=O)c2cc(-c3ccc(C)cc3)nc3ccccc23)c(C#N)c1C	–	–	–	62	–	-62	·	·	Mdm2 MdmX conf=97
COc1ccc(NC(=O)c2cc(CC(C)C)nc3ccccc23)cc1	–	–	–	–	–	–	·	·	Mdm2 MdmX conf=98.0
COc1ccc(C(=O)COC(=O)CCS(=O)(=O)c2ccc(C)cc2)c(OC)c1	–	–	–	–	–	–	·	·
CCN1CCN(CC(=O)N2N=C(c3cccs3)CC2c2ccc(OC)c(OC)c2)C(=O)C1=O (configuration not stated)	–	–	–	–	–	–	·	·
COc1ccc(CC(=O)N2CCc3cc(OC)c(OC)cc3C2O)cc1OC (configuration not stated)	–	–	–	–	–	–	·	·
C=C1C(=O)c2sccc2C(c2ccc(OC)c(OC)c2)C1COC(C)=O (configuration not stated)	87	69	84	100	105	-92	99	106
COc1ccc([N+](=O)[O-])c(S(=O)(=O)c2ccc(Cl)cc2)n1	60	66	102	97	105	–	75	62	Mdm2 MdmX conf=103
SMILES	HIF-2a block	TROY signal inh	CF NFkB inh	TWEAK Fn14 block	Peg3 prom inh	KKLEB tox	HIF-2a inh conf	HIF-1a cs	others
CCCCCCCCCn1c2c(c(=N)c3c1CCC3)CCC2	–	51.5	55.4	–	65.6	-62.0	·	·	Mdm2 MdmX conf=101.5
COCCN1C(=O)CSCC1(C)C(=O)NCc1ccccc1 (configuration not stated)	–	·	·	·	·	·	·	·
COc1ccc2c(c1)-c1c(ssc1=S)C(C)(C)N2	–	50	81	92	–	–	·	·	Mdm2 MdmX conf=95
CCOC(=O)Cc1csc(NC(=O)Cc2ccc([N+](=O)[O-])cc2)n1	–	–	–	–	–	–	·	·
COc1ccc(/C=C(\CC(=O)O)c2nc3ccccc3o2)cc1	–	–	–	–	–	–	·	·
CCCCN(C(=O)c1cc(CN2C(=O)c3ccccc3C2=O)ccc1OC)c1c(N)n(CC(C)C)c(=O)[nH]c1=O	–	–	–	–	–	–	·	·
COc1ccc(-c2oc3c(OC)c(OC)c(OC)c(O)c3c(=O)c2OC)cc1OC	–	–	–	–	–	–	·	·	Mdm2 MdmX conf=74
COc1ccccc1N1CCN(C(=O)CSc2ncnc3scc(-c4ccccc4)c23)CC1	–	–	–	–	–	–	·	·
CCCCC(CC)COP(=O)(OCC(CC)CCCC)OCC(CC)CCCC (configuration not stated)	–	–	–	–	–	–	·	·
COc1cc2c(OC(C)=O)c3c(c(-c4ccc5c(c4)OCO5)c2cc1OC)C(=O)OC3	–	–	–	–	78.4	–	·	·	Mdm2 MdmX conf=88.2
O=C(OCn1ncc(Cl)c(Cl)c1=O)c1cccc(C(F)(F)F)c1	93.3	–	77.9	97.8	103.9	–	96.6	105.2	Mdm2 MdmX conf=103.2
Cc1cc(C)c(C(=O)CN2C(=O)C(=O)N(C3CCCC3)C2=O)cc1C	–	–	–	–	–	–	·	·
O=C(CCl)N(c1ccccc1)C1CCS(=O)(=O)C1 (configuration not stated)	–	–	–	53	103	–	·	·	Mdm2 MdmX conf=103
CCOC(=O)c1cccc(COC(=O)c2cccc(-c3nnc(-c4ccccc4)o3)c2)c1	46.9	–	–	–	–	–	51.2	–
Cn1cnc([N+](=O)[O-])c1S(=O)(=O)Oc1ccc(Cl)cc1	81	–	94	–	103	-98	–	–
CC1CCCCC1NC(=O)/C(C#N)=C/c1ccccc1F (configuration not stated)	88	–	–	70	96	–	81	106
CC1CCN(S(=O)(=O)c2ccc(C(=O)Nc3ccccc3-c3nc4ccccc4[nH]3)cc2)CC1	–	–	–	–	–	–	·	·

Compound activity as filed in PubChem.
